Experimental data from PubChem BioAssay AID1159580 (chemical genetic matrix, 2015).
Hit rate of the full screen: of about 5,500 compounds, about 2,000 (36%) were called active. Inconclusive results (about 18%) are left out. No stated cut-off is given here; in the data, active means normalized growth mostly below about 0.91 (no sharp cut-off); inconclusive means no clear call, values can overlap the other calls; inactive means mostly above about 0.92. Some of the results follow.

Experiment: chemical genetic growth profiling, strain panel (AID 1159580);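 further: tested at 20 µM; growth read once vehicle control cultures reached saturation at 30 °C; 1 = growth at the plate median or of vehicle wells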
Details: S. cerevisiae deletion strains, growth OD
[1] = locus YAL013W, strain DEP1, stronger effect = lower value
[2] = locus YMR263W, strain SAP30, stronger effect = lower value
[3] = locus YMR307W, strain GAS1, stronger effect = lower value
[4] = locus YNL153C, strain GIM3, stronger effect = lower value
[5] = locus YNL322C, strain KRE1, stronger effect = lower value
[6] = locus YPL241C, strain CIN2, stronger effect = lower value

Measured: normalized growth

CC(C)(C)C1(O)CCN2CC3c4ccccc4CCc4cccc(c43)C2C1 (stereo unspecified)
inactive: [1] 1.02 | locus YAL040C, strain CLN3, stronger effect = lower value 0.975 | locus YCL061C, strain MRC1 (second series), stronger effect = lower value 0.986 | locus YDR150W, strain NUM1, stronger effect = lower value 1 | locus YDR363W, strain ESC2, stronger effect = lower value 1.04 | locus YER002W, strain NOP16, stronger effect = lower value 0.993 | [2] 1.01 | [3] 1.02 | [4] 0.983 | locus YNL175C, strain NOP13, stronger effect = lower value 0.996 | locus YNL197C, strain WHI3, stronger effect = lower value 0.972 | locus YNL224C, strain SQS1, stronger effect = lower value 0.997 | [5] 1.01 | locus YOR083W, strain WHI5 (second series), stronger effect = lower value 1.01 | locus YPL055C, strain LGE1, stronger effect = lower value 1.02 | [6] 0.999

CC1(C)OC(=O)C=CC2(C)C1CC(O)C1(C)C2CCC2(C)C(c3ccoc3)OC(=O)C3OC321 (stereo unspecified)
inactive: [1] 1.02 | locus YBR021W, strain FUR4, stronger effect = lower value 0.971 | locus YBR229C, strain ROT2, stronger effect = lower value 1.01 | locus YCL029C, strain bik1, stronger effect = lower value 1.02 | locus YDL035C, strain GPR1, stronger effect = lower value 1.01 | locus YDL074C, strain BRE1, stronger effect = lower value 1.02 | locus YDL101C, strain DUN1, stronger effect = lower value 1.01 | locus YDL134C, strain PPH21, stronger effect = lower value 1.01 | locus YDL185W, strain tfp1, stronger effect = lower value 1.02 | locus YDL192W, strain arf1, stronger effect = lower value 1.01 | locus YDR101C, strain arx1, stronger effect = lower value 0.998 | locus YDR162C, strain NBP2, stronger effect = lower value 1.04 | locus YDR318W, strain mcm21, stronger effect = lower value 1.01 | locus YDR388W, stronger effect = lower value 1.02 | locus YDR502C, strain sam2, stronger effect = lower value 1.04 | locus YER110C, stronger effect = lower value 1.02 | locus YER155C, strain BEM2, stronger effect = lower value 0.996 | locus YER167W, strain BCK2, stronger effect = lower value 0.997 | locus YGL078C, strain dbp3, stronger effect = lower value 1.01 | locus YGL086W, strain mad1, stronger effect = lower value 1.01 | locus YGL248W, strain PDE1, stronger effect = lower value 1.01 | locus YGR078C, strain PAC10, stronger effect = lower value 1 | locus YGR135W, strain pre9, stronger effect = lower value 1.04 | locus YGR252W, strain gcn5, stronger effect = lower value 0.965 | locus YHR030C, strain SLT2, stronger effect = lower value 1.01 | locus YHR079C, strain IRE1 (second series), stronger effect = lower value 1.01 | locus YHR094C, strain hxt1, stronger effect = lower value 1.02 | locus YHR129C, strain ARP1, stronger effect = lower value 1 | locus YHR200W, strain rpn10, stronger effect = lower value 1.01 | locus YIL066C, strain RNR3, stronger effect = lower value 1.01 | locus YIL073C, strain SPO22, stronger effect = lower value 1.03 | locus YIL125W, strain kgd1, stronger effect = lower value 1.02 | locus YIR030C, strain dcg1, stronger effect = lower value 1.01 | locus YJL095W, strain BCK1, stronger effect = lower value 1.03 | locus YJL134W, strain LCB3, stronger effect = lower value 1.01 | locus YJL168C, strain set2, stronger effect = lower value 1.01 | locus YJL187C, strain SWE1 (second series), stronger effect = lower value 1.01 | locus YKL009W, strain mrt4, stronger effect = lower value 1.01 | locus YKL068W, stronger effect = lower value 1.02 | locus YKL085W, strain MDH1 (second series), stronger effect = lower value 1 | locus YKL085W, strain MDH1, stronger effect = lower value 1 | locus YKR001C, strain vps1, stronger effect = lower value 1.04 | locus YLR039C, strain RIC1, stronger effect = lower value 1.05 | locus YLR058C, strain SHM2, stronger effect = lower value 1.01 | locus YLR102C, strain apc9, stronger effect = lower value 1.01 | locus YLR262C, strain YPT6, stronger effect = lower value 1.09 | locus YLR268W, strain sec22, stronger effect = lower value 1.02 | locus YLR330W, strain CHS5, stronger effect = lower value 1.01 | locus YLR342W, strain FKS1 (second series), stronger effect = lower value 0.995 | locus YLR371W, strain rom2, stronger effect = lower value 0.997 | locus YLR418C, strain cdc73, stronger effect = lower value 1.05 | locus YML016C, strain PPZ1, stronger effect = lower value 1.01 | locus YML032C, strain rad52, stronger effect = lower value 1.02 | locus YML124C, strain tub3, stronger effect = lower value 1.01 | locus YMR078C, strain ctf18, stronger effect = lower value 1 | locus YMR223W, strain ubp8, stronger effect = lower value 1.01 | [2] 1.01 | [3] 1.06 | locus YNL067W, strain RPL9B, stronger effect = lower value 1.02 | [4] 1.01 | locus YNL233W, strain BNI4, stronger effect = lower value 1.01 | locus YNL250W, strain rad50, stronger effect = lower value 1.01 | locus YNL271C, strain bni1, stronger effect = lower value 1.01 | locus YNL298W, strain CLA4, stronger effect = lower value 1.04 | locus YNL307C, strain MCK1, stronger effect = lower value 1.02 | [5] 1 | locus YNR052C, strain pop2, stronger effect = lower value 1.02 | locus YOL012C, strain htz1 0.873 | locus YOL147C, strain pex11, stronger effect = lower value 1.01 | locus YOR061W, strain CKA2, stronger effect = lower value 1.01 | locus YOR069W, strain VPS5, stronger effect = lower value 1.01 | locus YOR136W, strain idh2, stronger effect = lower value 1.02 | locus YOR144C, strain elg1, stronger effect = lower value 1.01 | locus YOR184W, strain ser1, stronger effect = lower value 0.995 | locus YOR316C, strain cot1, stronger effect = lower value 1.02 | [6] 1.01 | locus YPR119W, strain clb2, stronger effect = lower value 1 | locus YPR141C, strain kar3, stronger effect = lower value 1.01 | locus YPR167C, strain met16, stronger effect = lower value 1 | strain wtn01, stronger effect = lower value 1.01
